Screens deposited in PubChem by several laboratories.
Beta cell apopt – blocks beta cell apoptosis; INS-1E cytokine-induced death, ATP luminescence, 48 h; percent of positive-control rescue, neutral wells zero; protection from apoptosis, % (concentration not given with the values); hit rate 0.8% among 300,000;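 active means Every replicate reaches about 75%, or at least half do and their mean reaches it too, limit read from the data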;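 further: higher means more ATP so stronger rescue from cytokine killing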
697 NFkB inh – lowers PMA/ionomycin-induced NF-kB signal in 697 B cells. 697 B-cell NF-kB luciferase reporter, 16 h. inhibition, % at 4 µM. hit rate 0.33% among 330,000. AID 435022; in the data active means inhibition above about 35%
Gli-Sufu block – antagonists of Gli-Sufu signaling. AID 588413. inhibition, % at 5 µM. hit rate 0.74% among 340,000. Sufu-KO-LIGHT fibroblasts, Gli luciferase reporter luminescence;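 active means inhibition above about 55%, limit read from the data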
Mdm2 MdmX PPI – inhibitors of human Mdm2/MdmX interaction; AID 485346; hit rate 3% among 330,000; inhibition, % at 8 µM; O15151+Q00987; SaOS-2 split-luciferase Mdm2/MdmX complementation, luminescence;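 active means inhibition of at least 50% at 8 µM in the primary screen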
Target sequence (O15151 whole entry, looked up): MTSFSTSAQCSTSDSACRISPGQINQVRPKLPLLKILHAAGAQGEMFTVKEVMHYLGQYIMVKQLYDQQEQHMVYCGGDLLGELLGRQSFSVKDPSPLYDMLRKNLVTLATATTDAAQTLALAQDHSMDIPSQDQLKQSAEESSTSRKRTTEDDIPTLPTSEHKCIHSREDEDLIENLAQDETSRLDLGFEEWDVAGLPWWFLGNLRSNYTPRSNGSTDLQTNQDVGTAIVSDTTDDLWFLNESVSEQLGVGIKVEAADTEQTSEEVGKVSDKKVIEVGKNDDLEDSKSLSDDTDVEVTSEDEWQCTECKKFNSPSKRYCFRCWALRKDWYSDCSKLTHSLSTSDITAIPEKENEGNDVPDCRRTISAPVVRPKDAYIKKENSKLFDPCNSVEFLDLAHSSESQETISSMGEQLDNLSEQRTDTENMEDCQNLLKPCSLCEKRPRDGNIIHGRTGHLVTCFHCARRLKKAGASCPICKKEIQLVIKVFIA
Target sequence (Q00987 whole entry, looked up): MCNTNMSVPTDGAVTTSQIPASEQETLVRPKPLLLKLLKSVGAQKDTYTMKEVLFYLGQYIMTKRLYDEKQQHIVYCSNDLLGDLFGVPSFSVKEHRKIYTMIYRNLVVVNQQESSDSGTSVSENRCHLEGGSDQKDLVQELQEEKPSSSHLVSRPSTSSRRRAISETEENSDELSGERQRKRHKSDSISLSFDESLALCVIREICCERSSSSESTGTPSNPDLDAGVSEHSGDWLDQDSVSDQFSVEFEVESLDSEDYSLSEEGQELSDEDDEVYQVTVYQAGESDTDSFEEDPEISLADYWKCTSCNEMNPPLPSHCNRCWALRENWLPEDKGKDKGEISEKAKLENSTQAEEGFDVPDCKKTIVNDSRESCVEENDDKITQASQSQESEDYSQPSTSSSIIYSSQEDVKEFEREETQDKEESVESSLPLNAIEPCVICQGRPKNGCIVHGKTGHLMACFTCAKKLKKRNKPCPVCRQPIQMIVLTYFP
Jurkat NFkB inh – inhibitors of the PMA/ionomycin-induced NF-kB reporter in Jurkat cells; PMA/ionomycin-induced NF-kB luciferase reporter, luminescence; inhibition, % at 4 µM; hit rate 0.53% among 330,000; in the data active means inhibition above about 50%
Jurkat NFkB conf – inhibitors of the PMA/ionomycin-induced NF-kB reporter in Jurkat cells, retest | Jurkat NF-kB luciferase, 16 h | shares compounds with Jurkat NFkB inh | hit rate 27% among 2,700 | inhibition, % at 4 µM | AID 435020;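 active means inhibition reaching about 45% at 4 µM in either replicate, limit read from the data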
697 NFkB conf – inhibitors of the PMA/ionomycin-induced NF-kB reporter in 697 B cells, retest. shares compounds with 697 NFkB inh. 697 B-cell NF-kB luciferase, 16 h. inhibition, % at 4 µM. hit rate 35% among 2,000; in the data active means inhibition mostly above about 28%, no sharp cut-off; inactive means mostly below about 22%
Mdm2 MdmX conf – human Mdm2/MdmX binding inhibition, confirmed; shares compounds with Mdm2 MdmX PPI; luminescent assay; inhibition, % at 8 µM; hit rate 55% among 10,000; AID 489028; in the data active means inhibition above about 40%
Full FLuc ctr – inhibits full-length luciferase, flagging false Mdm2/MdmX hits; shares compounds with Mdm2 MdmX PPI; SaOS-2 full-length luciferase counterscreen, luminescence; inhibition, % at 8 µM; hit rate 77% among 6,200;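 active means mean inhibition at 8 µM reaching about 37%, which flags the compound as non-specific, limit read from the data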;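 further: p53-null SaOS-2 cells with luciferase driven by a doxycycline-inducible promoter; compound on cells about two nights before reading with doxycycline added after day one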
A number is an active result. Compounds with a hit are over-represented: about 4% of the library has one in this group of screens.

For CC(NS(=O)(=O)c1ccc(NC(=O)N2CCCCC2)cc1)c1ccccc1 (configuration not stated) the results were Beta cell apopt inactive, 697 NFkB inh inactive, Gli-Sufu block inactive, Mdm2 MdmX PPI inactive and Jurkat NFkB inh inactive.
COc1ccc(CN(C)C(=O)Cn2cnc3c(NCc4ccccc4)ncnc32)cc1OC was read as 697 NFkB inh inactive, Gli-Sufu block inactive and Mdm2 MdmX PPI inactive.
O=C(NC1CC1)c1cc2c(F)cccc2s1 was read as Beta cell apopt inactive, 697 NFkB inh inactive, Gli-Sufu block inactive, Mdm2 MdmX PPI inactive and Jurkat NFkB inh inactive.
Screening COc1ccccc1N1CCN(C(=O)c2oc3ccc(Br)cc3c2C)CC1 returned Beta cell apopt inactive, 697 NFkB inh inactive, Gli-Sufu block inactive, Mdm2 MdmX PPI 56.9, Jurkat NFkB inh 65.5, Jurkat NFkB conf inactive, Mdm2 MdmX conf 57.9 and Full FLuc ctr 53.7.
Screening O=c1[nH]cnc2scc(C3COc4ccccc4O3)c12 (configuration not stated) returned Beta cell apopt inactive, 697 NFkB inh inactive, Gli-Sufu block inactive, Mdm2 MdmX PPI inactive and Jurkat NFkB inh inactive.
`CCN(CC)C(=O)c1c(-c2ccccc2)oc2ccc(O)cc12` gave Beta cell apopt inactive, 697 NFkB inh inactive, Gli-Sufu block inactive, Mdm2 MdmX PPI inactive and Jurkat NFkB inh inactive.
O=C(CN(CC1CCCO1)C(=O)CCC(=O)Nc1nccs1)NCC1CCCO1 (configuration not stated) was read as 697 NFkB inh inactive, Gli-Sufu block inactive, Mdm2 MdmX PPI inactive and Jurkat NFkB inh inactive.
`CCCCCCCCCn1ccc(=N)cc1` gave Beta cell apopt 116.3, 697 NFkB inh 45.4, Gli-Sufu block 88.8, Mdm2 MdmX PPI 91.2, Jurkat NFkB inh 92.2, Jurkat NFkB conf 76.8, 697 NFkB conf 57.8, Mdm2 MdmX conf 80.5 and Full FLuc ctr inactive.
Screening COc1ccc2[nH]c3c(N4CCC(O)(c5cccc(C(F)(F)F)c5)CC4)ncnc3c2c1 returned Beta cell apopt inactive, 697 NFkB inh inactive, Gli-Sufu block inactive, Mdm2 MdmX PPI 74.5, Jurkat NFkB inh 50.8, Jurkat NFkB conf inactive, Mdm2 MdmX conf 66.9 and Full FLuc ctr inactive.
Cc1ccccc1NC(=O)Cc1nc(COC(=O)c2ccc(NC(N)=O)cc2)cs1 was read as Beta cell apopt inactive, 697 NFkB inh inactive, Gli-Sufu block inactive, Mdm2 MdmX PPI inactive and Jurkat NFkB inh inactive.
For COc1ccc(N(C)C2=NS(=O)(=O)c3ccccc32)cc1 the results were Beta cell apopt inactive, 697 NFkB inh inactive, Gli-Sufu block inactive, Mdm2 MdmX PPI 52.1, Jurkat NFkB inh 55.6, Jurkat NFkB conf inactive, Mdm2 MdmX conf 69.1 and Full FLuc ctr 54.8.
For O=C(N/N=C/c1c(O)ccc2ccccc12)c1cccc(C(F)(F)F)c1 the results were 697 NFkB inh inactive, Gli-Sufu block 59.8, Mdm2 MdmX PPI 74.2, Jurkat NFkB inh 51.8, Jurkat NFkB conf 73.9, Mdm2 MdmX conf 81.2 and Full FLuc ctr inactive.
Screening CC(C)(C)c1ccc2c(c1)C(=O)c1ccccc1C2=O returned Beta cell apopt inactive, 697 NFkB inh inactive, Gli-Sufu block inactive, Mdm2 MdmX PPI inactive, Jurkat NFkB inh inactive, Jurkat NFkB conf inactive and 697 NFkB conf inactive.
O=C(CC(Nc1ccccc1Cl)C(=O)O)c1ccccc1 (configuration not stated) was read as Beta cell apopt inactive, 697 NFkB inh inactive, Gli-Sufu block inactive, Mdm2 MdmX PPI inactive, Jurkat NFkB inh inactive, Jurkat NFkB conf inactive and 697 NFkB conf inactive.
Nc1c(-c2ccc(Cl)cc2)cnc2c(-c3ccccc3)cnn12 was read as 697 NFkB inh inactive, Gli-Sufu block inactive, Mdm2 MdmX PPI inactive, Jurkat NFkB inh inactive, Jurkat NFkB conf inactive and 697 NFkB conf inactive.
Screening COc1ccccc1N1CCN(C(=O)c2ccc3[nH]c(C)c(C)c3c2)CC1 returned Beta cell apopt inactive, 697 NFkB inh inactive, Gli-Sufu block inactive, Mdm2 MdmX PPI 50.8, Jurkat NFkB inh 54.4, Jurkat NFkB conf inactive, Mdm2 MdmX conf 63.4 and Full FLuc ctr 65.7.
`Cc1cc(C)c2nc(NC(=O)c3ccco3)sc2c1` gave Beta cell apopt inactive, 697 NFkB inh inactive, Gli-Sufu block inactive, Mdm2 MdmX PPI inactive, Jurkat NFkB inh inactive and 697 NFkB conf inactive.
Screening COc1ccc(N(Cc2cc3cc(OC)ccc3[nH]c2=O)S(=O)(=O)c2ccc(NC(C)=O)cc2)cc1 returned Beta cell apopt inactive, 697 NFkB inh inactive, Gli-Sufu block inactive, Mdm2 MdmX PPI 76.9, Jurkat NFkB inh 68.6, Jurkat NFkB conf inactive, Mdm2 MdmX conf 70.8 and Full FLuc ctr 65.1.
For COc1ccc(-c2ccc3oc(-c4ccc(OC)cc4)c(C#CCO)c3c2)cc1 the results were Beta cell apopt inactive, 697 NFkB inh inactive, Gli-Sufu block inactive, Mdm2 MdmX PPI 87.9, Jurkat NFkB inh 73.2, Jurkat NFkB conf 56.9, Mdm2 MdmX conf 72.6 and Full FLuc ctr inactive.
Screening COc1cc2c(cc1OC)C(C)N(C(=O)c1cc(C)on1)CC2 (configuration not stated) returned Beta cell apopt inactive, 697 NFkB inh inactive, Gli-Sufu block inactive, Mdm2 MdmX PPI 60.6, Jurkat NFkB inh 64.3, Jurkat NFkB conf 50.7, Mdm2 MdmX conf 67.5 and Full FLuc ctr 82.0.
For CCOc1cc(CNCCc2ccc(S(N)(=O)=O)cc2)ccc1OCc1ccc(Cl)cc1 the results were Beta cell apopt 104.6, 697 NFkB inh inactive, Gli-Sufu block inactive, Mdm2 MdmX PPI 100.3, Jurkat NFkB inh 54.1, Jurkat NFkB conf inactive, Mdm2 MdmX conf 67.6 and Full FLuc ctr 65.1.
`CC1(C)CC(NC(=O)c2ccccc2F)CC(C)(C)N1` gave Beta cell apopt inactive, 697 NFkB inh inactive, Gli-Sufu block inactive, Mdm2 MdmX PPI inactive and Jurkat NFkB inh inactive.
COc1cc(C(=O)N2CCN(c3ccc(C)cc3C)CC2)cc(OC)c1OC was read as Beta cell apopt inactive, 697 NFkB inh inactive, Gli-Sufu block inactive, Mdm2 MdmX PPI 57.8, Jurkat NFkB inh 62.7, Jurkat NFkB conf inactive, Mdm2 MdmX conf 47.5 and Full FLuc ctr 44.0.
For O=C(C=Cc1ccco1)c1ccc2ccccc2c1 the results were Gli-Sufu block inactive.
`CCOc1ccc2[nH]c3c(N4CCc5ccccc5C4)ncnc3c2c1` gave Beta cell apopt inactive, 697 NFkB inh inactive, Gli-Sufu block inactive, Mdm2 MdmX PPI 56.8, Jurkat NFkB inh 51.6, Jurkat NFkB conf inactive, Mdm2 MdmX conf 59.4 and Full FLuc ctr inactive.
For Cc1cccc(N2CCN(C(=O)c3ccc4[nH]c(C)c(C)c4c3)CC2)c1C the results were Beta cell apopt inactive, 697 NFkB inh inactive, Gli-Sufu block inactive, Mdm2 MdmX PPI 60.3, Jurkat NFkB inh 56.2, Jurkat NFkB conf 52.5, Mdm2 MdmX conf 58.0 and Full FLuc ctr 70.7.
For Cc1ccc(-n2nc3ccc(NC(=O)C(C)C)cc3n2)cc1 the results were Beta cell apopt inactive, 697 NFkB inh inactive, Gli-Sufu block inactive, Mdm2 MdmX PPI inactive, Jurkat NFkB inh inactive, Jurkat NFkB conf inactive and 697 NFkB conf inactive.
